Assay outcomes deposited in PubChem by Broad Institute.
rRNA inh HTS: inhibitors of bacterial rRNA selective over humanized ribosomes; E. coli WT GFP vs humanized-ribosome RFP mutants, fluorescence, 24 h; stronger effect = lower value; DMSO median 0, no signal -100; GFP signal change (wild-type ribosome), % (no concentration beside the values); actives 1.6% (n = 350,000); AID 720706;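 active means significant combined selectivity score with lowered wild-type GFP, culture density cut under 30%, mutant RFP and density less affected; inactive means any of these conditions unmet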
ARNT TACC3 PPI: disruptors of human ARNT/TACC3 interaction; AlphaScreen His-ARNT PAS-B/GST-TACC3 binding, luminescence; TACC3 fragment carries E629A point mutation; inhibition, % at 9.99 µM; Q9Y6A5; actives 0.66% (n = 390,000);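 active means mean inhibition of replicates at least 50% and at least half of replicates each reaching 50%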;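 further: 0% = complete ARNT plus TACC3 wells and 100% = ARNT alone without TACC3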
F508del corr: CFTR F508del correction in bronchial cells; AID 720511; CFBE cells, YFP halide quenching; stimulated with forskolin plus potentiator P3; % fluorescence drop versus neutral controls; activity (quench increase), % at 7.58 µM; actives 0.36% (n = 350,000);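 active means mean added fluorescence quench of at least 8% versus neutral control, with both replicates also reaching 8%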;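 further: cells transiently co-express mutant CFTR-F508del with the halide-sensitive YFP; corrector assay measuring rescue of mutant channel to the surface after 24 h compound exposure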
PvdQ inh: blocks Pseudomonas aeruginosa PvdQ acylase activity | purified PvdQ acylase, fluorescence plate reader | inhibition, % at 10 µM | actives 0.063% (n = 340,000) | AID 488965; in the data active means inhibition above about 30%, passing the limit was not always enough;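 further: 0% = vehicle neutral wells and 100% = reference inhibitor wells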
ERAP1 inh: ERAP1 (human) enzyme inhibition | Q9NZ08 | recombinant ERAP1, Leu-AMC fluorescence, 60 min | inhibition, % at 10.7 µM | actives 0.15% (n = 340,000) | AID 652197;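 active means mean replicate inhibition of at least 30%, or all replicates individually reaching that 30% level; inactive means mean below 30% and not every replicate reaching it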;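 further: 0% = neutral control wells and 100% = L-leucinethiol positive control wells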
Target sequence (Q9NZ08 whole entry, looked up): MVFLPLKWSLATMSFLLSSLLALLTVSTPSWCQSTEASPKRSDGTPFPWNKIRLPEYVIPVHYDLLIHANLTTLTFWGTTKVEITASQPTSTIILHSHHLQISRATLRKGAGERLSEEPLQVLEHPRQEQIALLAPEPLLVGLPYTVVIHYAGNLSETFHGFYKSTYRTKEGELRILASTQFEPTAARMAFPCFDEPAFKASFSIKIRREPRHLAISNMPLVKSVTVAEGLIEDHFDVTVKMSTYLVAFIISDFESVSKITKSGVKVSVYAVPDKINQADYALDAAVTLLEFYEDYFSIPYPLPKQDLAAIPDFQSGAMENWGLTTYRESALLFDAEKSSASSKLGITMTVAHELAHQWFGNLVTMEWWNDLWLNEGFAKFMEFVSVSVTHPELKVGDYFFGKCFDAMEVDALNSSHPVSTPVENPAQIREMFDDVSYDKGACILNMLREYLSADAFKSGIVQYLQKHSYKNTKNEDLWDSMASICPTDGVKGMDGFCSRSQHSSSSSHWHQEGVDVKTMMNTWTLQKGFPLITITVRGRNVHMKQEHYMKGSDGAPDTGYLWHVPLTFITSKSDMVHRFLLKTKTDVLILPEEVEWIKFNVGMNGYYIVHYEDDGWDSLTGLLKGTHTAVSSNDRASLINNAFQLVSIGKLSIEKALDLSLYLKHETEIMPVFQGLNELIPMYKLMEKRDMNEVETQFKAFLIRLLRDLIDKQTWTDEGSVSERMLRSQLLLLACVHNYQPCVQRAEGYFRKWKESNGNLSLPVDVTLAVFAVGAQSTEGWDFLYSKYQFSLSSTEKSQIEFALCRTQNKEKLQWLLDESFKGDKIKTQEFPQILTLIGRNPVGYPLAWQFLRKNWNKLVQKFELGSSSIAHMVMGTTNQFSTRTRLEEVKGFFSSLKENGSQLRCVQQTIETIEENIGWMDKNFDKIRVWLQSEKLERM
Active calls of the source: *; · = not tested or not shown. Only some compounds are listed: those with a hit (about 2.1% of all), similar ones and a draw of the others.

SMILES	rRNA inh HTS	ARNT TACC3 PPI	F508del corr	PvdQ inh	ERAP1 inh
CCC(=O)Nc1ccc2c(c1)OC[C@@H](C)N(CCc1ccccc1)C[C@@H](C)[C@H](OC)CN(C)C2=O	-2.0	5.6	-1.7	·	·
C[C@H](NC(=O)Cc1cccc2ccccc12)C(=O)NCc1ccccc1	-31.6*	-9.2	3.2	-16.5	-3.7
COc1ccc(COC[C@]23Oc4ccccc4[C@H]([C@H]2COC(=O)c2ccc([N+](=O)[O-])cc2)N(C(=O)CC(C)=O)C(=O)N3C)cc1	·	·	-2.8	·	3.2
S=c1[nH]nc(-c2ccccn2)n1/N=C/c1ccc(Cl)c(Cl)c1	12.9	·	0.7	·	5.3
CN1c2ccc(-c3ccc(C#N)cc3)cc2[C@H]2[C@H](CCN2S(=O)(=O)c2cccc(F)c2)[C@H]1CO	-0.2	-16.4	15.5*	·	-1.3
COC(=O)c1cc(NC(=O)c2cc3ccccc3o2)cc(C(=O)OC)c1	-22.7*	-19.1	1.2	1.2	-1.3
C[C@H]1CN([C@@H](C)CO)C(=O)c2cccc(NC(=O)Nc3ccc(F)cc3)c2O[C@@H]1CN(C)CC1CC1	-1.9	-11.3	0.7	·	-0.4
O=C(NC(=S)Nc1ccccc1N1CCCC1)c1cccs1	3.5	9.3	·	-10.1	0.6
C[C@H](CO)N1C[C@H](C)[C@H](CN(C)C(=O)CN2CCOCC2)Oc2ncc(/C=C/c3ccccc3)cc2C1=O	4.6	-2.9	1.0	·	1.5
CCCCNc1c(-c2ccc(SC(C)CC)c(OC)c2)nc2ccc(C)cn12 (stereo not given)	-21.8	19.7	8.3*	-21.5	·
COc1ccc(N2CCN(C(=O)CSc3nnnn3-c3ccc4c(c3)OCCO4)CC2)cc1	-21.5*	4.0	4.7	-7.1	-2.9
CCOC(=O)c1ccc(Nc2ncccc2[N+](=O)[O-])cc1	4.5	22.6	-2.1	44.5*	-4.2
C[C@@H]1CN([C@H](C)CO)C(=O)c2cc(C3=CCCC3)cnc2O[C@@H]1CN(C)C(=O)C1CCC1	4.7	-12.0	-0.4	·	-1.2
COc1cc2cc(C(=O)N3CCN(Cc4ccc5c(c4)OCO5)CC3)[nH]c2cc1OC	-3.8	17.5	-2.3	-4.5	-5.3
COc1ccc2c3c([nH]c2c1)[C@H](CO)N(Cc1cccc(Cl)c1)CC31CCN(C(C)=O)CC1	-0.2	·	-0.6	·	·
O=C(CCc1c[nH]c2ccccc12)Nc1ccc(Nc2ccccc2)cc1	-31.3	·	-2.9	·	-1.3
CC(=O)Oc1ccc(N(C(C)=O)S(=O)(=O)c2ccccc2)c2ccccc12	1.3	·	-1.7	·	-2.9
Cc1ccccc1S(=O)(=O)N[C@H]1CC[C@H](CCn2cc(-c3ccc(F)cc3)nn2)O[C@@H]1CO	3.8	6.5	0.3	·	0.5
N=c1c2c(n(Cc3ccc(F)cc3)c3c1CCC3)CCCC2	-31.0*	-2.0	4.6	-0.8	-5.7
COc1ccc(/C(C#N)=C/c2ccccn2)cc1	-6.9	-2.6	-0.7	53.3*	2.0
CCN1CCN(c2ccc(S(=O)(=O)N3CCCCC3)cc2NC(=O)c2ccccc2)CC1	3.1	-0.4	1.3	-0.4	103.2*
CC(=O)CCc1oc2ccccc2c1-c1ccccc1	-33.8*	-3.1	-0.1	-7.0	3.3
O=C(Nc1ccccc1)N1C[C@@H]2[C@H](c3ccccc31)[C@@H](CO)N2C(=O)c1ccccn1	0.3	12.7	0.2	·	5.0
O=C(COC(=O)c1cccc(F)c1)NC(=O)NC1CCCC1	-4.7	8.7	2.7	-3.0	-1.6
N#C/C(=C\c1ccccn1)c1nc2ccccc2s1	-19.8	-5.9	40.9*	-2.1	-0.5
SMILES	rRNA inh HTS	ARNT TACC3 PPI	F508del corr	PvdQ inh	ERAP1 inh
Cc1ccc2ncnc(Nc3ccc(C)c(C)c3)c2c1	-27.4*	-7.1	3.7	-4.6	-3.2
Cc1ccc2[nH]c3nc(NN)nnc3c2c1	-12.0	60.7*	0.7	7.4	1.1
O=C1Nc2ccccc2N=C(c2ccccc2)c2ccccc21	-28.0*	·	-0.5	·	0.8
C[C@H](CO)N1C[C@H](C)[C@H](CN(C)C(=O)Nc2ccnc(N3CCOCC3)c2)OCc2ccccc2-c2ccccc2C1=O	5.1	12.2*	1.8	·	0.0
Oc1ccc2ccccc2c1CNc1ccc2ccccc2c1	-58.4	2.1	-1.2	2.5	1.3
O=C(CCCCCn1c(=S)[nH]c2ccc(N3CCOCC3)cc2c1=O)NCc1ccc(Cl)cc1	-24.5*	-2.7	-1.3	-17.0	6.1
O=C(NCCOc1ccccc1F)c1cc([N+](=O)[O-])ccc1N1CCOCC1	6.2	-1.6	8.3*	11.7	3.6
CN(CCCC(=O)Nc1ccc(Br)cc1F)S(=O)(=O)c1ccccc1	-22.1*	-2.6	0.8	-18.9	-2.2
Cc1ccc(Nc2nc(CSc3nnc(-c4cccnc4)n3-c3ccccc3F)cs2)cc1	0.3	·	8.6*	-4.6	-2.5
COc1cc(CN2CCCC(N3CCc4ccccc4C3)C2)c(Cl)cc1O (stereo not given)	9.8	5.8	5.0	-8.6	-3.7
COc1cccc(C(=O)Nc2nnc(S(=O)(=O)N3CCCC3)s2)c1	1.0	-8.0	-1.0	-9.5	1.2
CN(C)c1cc[n+](/C(C(=S)Nc2ccc(SC(F)F)cc2)=C(/[O-])c2ccccc2)cc1	-18.9*	-4.8	0.6	-3.0	0.3
O=C(Nc1nc(=O)c2ccccc2s1)c1ccccc1	·	-4.3	·	0.6	·
O=C(NCCc1c[nH]c2ccccc12)/C(=C/c1cccnc1)NC(=O)c1cccs1	-27.7*	0.1	-0.3	3.0	-6.4
CC(=O)N1[C@H](CO)[C@@H]2c3ccccc3N(C(=O)Nc3cc(F)ccc3F)C[C@@H]21	2.0	1.7	3.5	·	0.7
O=S1(=O)CCN(C(CO)c2ccccc2)CC1 (stereo not given)	18.4	-3.8	10.2*	-3.5	-3.2
O=C(CC1C(=O)NCCN1C(=O)Nc1ccc(F)cc1)Nc1cc(Cl)ccc1Cl (stereo not given)	-27.5	-11.1	0.0	-5.6	-2.1
O=C(NC(=S)Nc1ccccc1N1CCOCC1)c1ccccc1F	-34.0*	3.9	3.3	-0.3	-2.4
C[C@@H]1CN([C@@H](C)CO)S(=O)(=O)c2ccc(/C=C/c3ccccc3)cc2O[C@@H]1CN(C)C(=O)NC1CCCCC1	0.0	-4.7	1.3	·	4.0
CC(C)NC(=O)N[C@H]1CC[C@H](CCN)O[C@@H]1CO	3.7	3.6	4.9	·	-1.1
COc1cccc(-c2ccc3c(c2)O[C@@H](CN(C)Cc2cncnc2)[C@H](C)CN([C@@H](C)CO)S3(=O)=O)c1	-3.9	-2.7	1.7	·	-0.4
Clc1ccc(-c2c[n+](Cc3ccc(Br)cc3)c3n2CCCCC3)cc1	-51.8*	1.6	4.5	-8.0	1.9
O=C(C[C@H]1CC[C@@H]2[C@H](COC[C@H](O)CN2C(=O)c2ccc3c(c2)OCO3)O1)NCCN1CCCCC1	-3.0	-6.5	0.8	·	-2.9
COc1ccc2nc(NC(=O)Nc3cccc4ccccc34)sc2c1	-23.2*	-2.3	3.1	0.2	-1.7
COc1cc(NS(=O)(=O)c2ccc(Nc3nc(-c4ccccn4)cs3)cc2)nc(OC)n1	-38.8	56.2*	-3.8	-2.5	1.9
